# Measurements: the supplement of paper PMC8728848
# About 410 targets per protein were measured; listed, in parts, are those with the strongest signals and a random draw of the rest.
# B1: Gal 2 (Canis lupus) (protein)
# chain: MSGKFEVMNMDMKLGGTLKIKGKIAGDADGFVINLGQGSDKLNLHFNPRFHESVIVCNSRNWGQEQRDKHMCFSPGSEVKFTVTFENDGFKVKLPDGHQLTFPNRLGHSHLSYLGVQGGLKVSSFKIE
# Columns and labels:
# Experiment in all cases: glycan array binding signal (z-score within array); higher = stronger binding
# Conditions in all cases: glycan notation: IUPAC condensed, linker removed
# [1] = target: Fuc(a1-2)Gal(b1-3)GalNAc(b1-4)[Neu5Ac(a2-3)]Gal(b1-4)Glc
# Outline: (§1)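 The binding signal is a Z-score computed within each array and averaged over linkers. Arrays of the same protein sequence at different concentrations or buffers were also averaged together. Data originate from 3228 arrays in the Consortium for Functional Glycomics database, kept only where the protein sequence was available.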
# [2] = target: Fuc(a1-2)Gal(b1-3)[Fuc(a1-4)]GlcNAc(b1-3)[Fuc(a1-3)[Gal(b1-4)]GlcNAc(b1-6)]Gal(b1-4)Glc
# Outline: as §1
# [3] = target: Fuc(a1-2)Gal(b1-4)GlcNAc(b1-2)Man(a1-3)[Fuc(a1-2)Gal(b1-4)GlcNAc(b1-2)Man(a1-6)]Man(b1-4)GlcNAc(b1-4)GlcNAc
# Outline: as §1
# [4] = target: Fuc(a1-2)Gal(b1-4)GlcNAc(b1-2)Man(a1-3)[Fuc(a1-2)Gal(b1-4)GlcNAc(b1-2)Man(a1-6)]Man(b1-4)GlcNAc(b1-4)[Fuc(a1-6)]GlcNAc
# Outline: as §1
# [5] = target: Fuc(a1-2)Gal(b1-4)GlcNAc(b1-3)Gal(b1-4)GlcNAc(b1-3)Gal(b1-4)GlcNAc
# Outline: as §1
# [6] = target: Fuc(a1-2)Gal(b1-4)[Fuc(a1-3)]GlcNAc(b1-2)Man(a1-3)[Fuc(a1-2)Gal(b1-4)[Fuc(a1-3)]GlcNAc(b1-2)Man(a1-6)]Man(b1-4)GlcNAc(b1-4)GlcNAc
# Outline: as §1
# [7] = target: Fuc(a1-2)Gal(b1-4)[Fuc(a1-3)]GlcNAc(b1-3)GalNAc
# Outline: as §1
# [8] = target: Fuc(a1-2)[Gal(a1-3)]Gal(b1-4)GlcNAc
# Outline: as §1
# [9] = target: Fuc(a1-2)[Gal(a1-3)]Gal(b1-4)GlcNAc(b1-2)Man(a1-3)[Fuc(a1-2)[Gal(a1-3)]Gal(b1-4)GlcNAc(b1-2)Man(a1-6)]Man(b1-4)GlcNAc(b1-4)GlcNAc
# Outline: as §1
# [10] = target: Fuc(a1-2)[Gal(a1-3)]Gal(b1-4)GlcNAc(b1-2)Man(a1-3)[Fuc(a1-2)[Gal(a1-3)]Gal(b1-4)GlcNAc(b1-2)Man(a1-6)]Man(b1-4)GlcNAc(b1-4)[Fuc(a1-6)]GlcNAc
# Outline: as §1
# [11] = target: Fuc(a1-2)[Gal(a1-3)]Gal(b1-4)[Fuc(a1-3)]GlcNAc(b1-3)GalNAc
# Outline: as §1
# [12] = target: Fuc(a1-2)[GalNAc(a1-3)]Gal
# Outline: as §1
# [13] = target: Fuc(a1-2)[GalNAc(a1-3)]Gal(b1-3)GalNAc(a1-3)[Fuc(a1-2)]Gal(b1-4)GlcNAc
# Outline: as §1
# [14] = target: Gal(a1-3)Gal(b1-3)GlcNAc(b1-2)Man(a1-3)[Gal(a1-3)Gal(b1-3)GlcNAc(b1-2)Man(a1-6)]Man(b1-4)GlcNAc(b1-4)GlcNAc
# Outline: as §1
# [15] = target: Gal(a1-3)Gal(b1-4)[Fuc(a1-3)]GlcNAc(b1-2)Man(a1-3)[Gal(a1-3)Gal(b1-4)[Fuc(a1-3)]GlcNAc(b1-2)Man(a1-6)]Man(b1-4)GlcNAc(b1-4)GlcNAc
# Outline: as §1
# [16] = target: Gal(b1-3)GlcNAc(b1-2)Man(a1-3)[Gal(b1-3)GlcNAc(b1-2)Man(a1-6)]Man(b1-4)GlcNAc(b1-4)GlcNAc
# Outline: as §1
# [17] = target: Gal(b1-3)GlcNAc(b1-2)Man(a1-3)[Gal(b1-3)GlcNAc(b1-2)Man(a1-6)]Man(b1-4)GlcNAc(b1-4)[Fuc(a1-6)]GlcNAc
# Outline: as §1
# [18] = target: Gal(b1-3)[Fuc(a1-4)]GlcNAc(b1-3)Gal(b1-4)GlcNAc
# Outline: as §1
# [19] = target: Gal(b1-3)[Neu5Ac(a2-6)]GlcNAc(b1-6)Gal(b1-4)Glc
# Outline: as §1
# [20] = target: Gal(b1-4)GlcNAc(b1-3)Gal(b1-4)GlcNAc
# Outline: as §1
# [21] = target: Gal4S(b1-4)GlcNAc
# Outline: as §1
# [22] = target: Gal6S(b1-3)GlcNAc
# Outline: as §1
# [23] = target: GalNAc(b1-3)Gal(a1-6)Gal(b1-4)Glc
# Outline: as §1
# [24] = target: GalNAc(b1-4)GlcNAc
# Outline: as §1
# [25] = target: GlcA(b1-3)GlcNAc
# Outline: as §1
# [26] = target: GlcNAc(a1-4)Gal(b1-4)GalNAc
# Outline: as §1
# [27] = target: GlcNAc(a1-4)Gal(b1-4)GlcNAc(b1-3)Gal(b1-4)[Fuc(a1-3)]GlcNAc(b1-3)Gal(b1-4)[Fuc(a1-3)]GlcNAc
# Outline: as §1
# [28] = target: GlcNAc(b1-4)[GlcNAc(b1-6)]GalNAc
# Outline: as §1
# [29] = target: Man(a1-3)[Man(a1-6)]Man
# Outline: as §1
# [30] = target: Neu5Ac(a2-3)Gal(b1-3)[Neu5Ac(a2-3)Gal(b1-4)]GlcNAc
# Outline: as §1
# [31] = target: Neu5Ac(a2-3)Gal(b1-4)GlcNAc(b1-3)Gal(b1-4)GlcNAc
# Outline: as §1
# [32] = target: Neu5Ac(a2-3)Gal(b1-4)[Fuc(a1-3)]GlcNAc(b1-3)GalNAc
# Outline: as §1
# [33] = target: Neu5Ac(a2-6)Gal(b1-4)GlcNAc(b1-2)Man(a1-3)[Man(a1-6)]Man(b1-4)GlcNAc(b1-4)GlcNAc
# Outline: as §1
# [34] = target: Neu5Ac(a2-6)Gal(b1-4)GlcNAc(b1-2)Man(a1-6)[GlcNAc(b1-2)Man(a1-3)]Man(b1-4)GlcNAc(b1-4)GlcNAc
# Outline: as §1
# [35] = target: Neu5Ac(a2-6)Gal(b1-4)GlcNAc(b1-3)Gal(b1-4)GlcNAc(b1-3)Gal(b1-4)GlcNAc
# Outline: as §1
# [36] = target: Neu5Ac(a2-6)Gal(b1-4)GlcNAc(b1-3)GalNAc
# Outline: as §1
binder,measurement,setting,value
B1,glycan array binding signal (z-score),[1],-0.028
same,glycan array binding signal (z-score),[2],0.019
same,glycan array binding signal (z-score),[3],1.43
same,glycan array binding signal (z-score),[4],0.046
same,glycan array binding signal (z-score),[5],-0.156
same,glycan array binding signal (z-score),[6],0.795
same,glycan array binding signal (z-score),[7],0.409
same,glycan array binding signal (z-score),[8],0.681
same,glycan array binding signal (z-score),[9],15.5
same,glycan array binding signal (z-score),[10],6.28
same,glycan array binding signal (z-score),[11],0.088
same,glycan array binding signal (z-score),[12],-0.339
same,glycan array binding signal (z-score),[13],-0.173
same,glycan array binding signal (z-score),[14],0.082
same,glycan array binding signal (z-score),[15],0.339
same,glycan array binding signal (z-score),[16],0.14
same,glycan array binding signal (z-score),[17],0.051
same,glycan array binding signal (z-score),[18],0.099
same,glycan array binding signal (z-score),[19],-0.068
same,glycan array binding signal (z-score),[20],-0.157
same,glycan array binding signal (z-score),[21],1.7
same,glycan array binding signal (z-score),[22],-0.457
same,glycan array binding signal (z-score),[23],0.131
same,glycan array binding signal (z-score),[24],-0.029
same,glycan array binding signal (z-score),[25],2.91
same,glycan array binding signal (z-score),[26],-0.278
same,glycan array binding signal (z-score),[27],1.2
same,glycan array binding signal (z-score),[28],-0.114
same,glycan array binding signal (z-score),[29],0.15
same,glycan array binding signal (z-score),[30],-0.369
same,glycan array binding signal (z-score),[31],0.01
same,glycan array binding signal (z-score),[32],1.21
same,glycan array binding signal (z-score),[33],-0.076
same,glycan array binding signal (z-score),[34],-0.361
same,glycan array binding signal (z-score),[35],-0.293
same,glycan array binding signal (z-score),[36],0.102
